The source made the active and inactive calls.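 The calls were made as follows: active = visually confirmed hit in the image check and inhibition above 20%; inconclusive = visually confirmed hit but inhibition not above 20%; inactive = no visual hit in the image check.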
Experiment: inhibitors of E-selectin induction by TNFa, primary screen, imaging, HUVEC, immunofluorescence, MLSMR starter and 10KST1 sets (AID 487);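 as to inhibition: signal is fraction of cell area covered by stained E-selectin grains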;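 as to nuclei count: 100% = median nuclei count of all wells on the same plate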
Settings: HUVEC TNFalpha-induced E-selectin immunofluorescence imaging, at 2 µM; inhibition: stronger effect = higher value; nuclei count: measured here: cell number, toxicity

SMILES	inhibition	nuclei count [%]
CC(c1ccco1)N(C(=O)COc1ccc(Cl)cc1Cl)c1ccccn1 (stereo not given)	-108% (inactive)	119
O=S(=O)(c1ccc(OCC(O)CN2CCC(Cc3ccccc3)CC2)cc1)N1CCOCC1 (stereo not given)	-22.7% (inactive)	116
Cc1nc(SCC(=O)NCc2ccco2)c2c(C)c(C)sc2n1	-4.2% (inactive)	112
CC(C)(C)n1ncc2c(=O)n(CC(=O)NCc3ccco3)cnc21	4.2% (inactive)	112
Cc1cccn2c(=O)c3cc(C#N)c(=NC(=O)c4cccnc4)n(CC4CCCO4)c3nc12 (stereo not given)	-74.7% (inactive)	107
CCOC(=O)CS(=O)(=O)c1nc(-c2ccccc2)cc(C(F)(F)F)n1	-15.5% (inactive)	116
CCOC(=O)c1ccc(NC2OC(=O)c3ccccc32)cc1 (stereo not given)	-85.2% (inactive)	118
CC(C)C(=O)Nc1cccc(NC(=O)c2cccnc2)c1	-167% (inactive)	104
Cc1ccc(C)n1NC(=O)c1ccco1	-19.2% (inactive)	109
CCCN1CCN(CCCNC(=O)Cn2nc(-c3ccc(Cl)cc3)ccc2=O)CC1	-205% (inactive)	131
Cc1cccc(-n2c(Cc3cc(=O)[nH]c(=O)[nH]3)nnc2SCC(=O)NCc2ccco2)c1	-15.1% (inactive)	101
COc1ccc(CN2C(=O)c3cccnc3C2Nc2cc(Cl)ccc2OC)cc1 (stereo not given)	-26.9% (inactive)	112
CS(=O)(=O)N(CC(=O)O)c1cccc(Cl)c1	-49% (inactive)	121
O=C(Nc1ccccc1C(=O)N1CCCCCC1)c1cccc(S(=O)(=O)N2CCOCC2)c1	-60.5% (inactive)	84.2
COC(=O)c1ccc(CSc2nc3c(cnn3-c3ccc(C)c(C)c3)c(=O)[nH]2)o1	-55.6% (inactive)	108
CCn1nnnc1SCC(=O)Nc1nnc(C(C)C)s1	1% (inactive)	116
COCCNC(=O)CN(C)S(=O)(=O)c1ccc2c(c1)OCCO2	-59.8% (inactive)	108
Cc1nc(C)c(C(=O)OCC(=O)N2CCN(c3ccccc3)CC2)s1	-18.7% (inactive)	102
CCOC(=O)CNc1ccc2c(c1)OCO2	-105% (inactive)	118
Cc1ccc(S(=O)(=O)N(CC(=O)N2CCOCC2)CC(=O)N2CCOCC2)cc1	-163% (inactive)	106

SMILES	inhibition	nuclei count [%]
Cc1cc(Cl)ccc1OCCCC(=O)N1CCOCC1	-29.2% (inactive)	112
CCC1(CC)NC(=O)NC1=O	12.8% (inactive)	106
CC(=O)N1C(=O)C2(Nc3ccccc3N2)c2ccccc21	20.6% (inactive)	108
CC1(C)OC(=O)C(=CNc2ccccc2)C(=O)O1	54.3% (inactive)	102
C=CCn1c(C)cc(C(=O)CSc2nc3ccccc3c(=O)[nH]2)c1C	-59.5% (inactive)	104
CCOC(=O)N1CCN(C(=O)CCc2c(C)nc3c(c(C)nn3-c3ccc(C)c(C)c3)c2C)CC1	-63.4% (inactive)	116
CSc1ccccc1NC(=O)CN(Cc1ccccc1)S(C)(=O)=O	-78.6% (inactive)	103
CCOC(=O)c1[nH]c(C)c(C(=O)Nc2ccc(C)c(Cl)c2)c1C	-7.5% (inactive)	96.5
CC(=O)NC1=NC(=O)/C(=C/N2CCCCC2)S1	-11.8% (inactive)	103
COc1ccccc1C1C(C(C)=O)=C(O)C(=O)N1CCc1ccccc1 (stereo not given)	-33.5% (inactive)	103
CCCn1c2c(c(O)c(C(=O)Nc3ccc(C)cn3)c1=O)CCCC2	-7.5% (inactive)	91.3
O=c1oc2ccccc2n1CCc1ccccc1	-76.9% (inactive)	238
Cc1ccc(-n2nc(-c3cccs3)cc2C(=O)NCC2CCCO2)c(C)c1 (stereo not given)	-9.6% (inactive)	110
CC1(C)CC(=O)c2c(O)cc(O)cc2O1	-55.7% (inactive)	99.8
CCOC(=O)C1C(=O)OC(C)(C)C1C(C)C(=O)c1ccc(OC)cc1 (stereo not given)	3.9% (inactive)	92.7
N#CCSc1nc(-c2ccccc2)cs1	-25.1% (inactive)	109
CCCOc1ccc([C@@H]2C3CN(C(=O)OCC)CC=C3C(C#N)=C(N)C2(C#N)C#N)cc1OC (stereo not given in full)	-44.9% (inactive)	112
O=C(CSc1nc(C2CCCCC2)n(-c2ccccc2)n1)NCCN1C(=O)CSC1=O	-13.3% (inactive)	140
CC(=O)OCC(=O)c1ccc2ccn(C(C)=O)c2c1	-19.1% (inactive)	95.5
CS(=O)(=O)Nc1ccc(C(=O)NCCc2ccccc2)cc1	-69% (inactive)	125
